The whole screen tested about 1,200 compounds, of which fewer than 10 were called active. A selection follows. Unmarked numbers belong to inactive results. Calls come from the whole dose curve; as a rule, active = well fitted curve in the direction sought with a large enough effect; inconclusive = small, poorly fitted or top-dose-only effect, or another doubt; inactive = no such curve, though single readings can be large or run the other way.

A short description of this assay: Confirmatory qHTS assay for inhibitors of Activation Induced Cytidine Deaminase (AID): UDG signals. Note: 0% is about no effect. The settings on record: UDG coupled enzyme activity counter-screen; series mostly up to 115 µM; activity change, negative = inhibition: at the top concentration. The text has this: Assay Provider (PI) Patricia Gearhart Ph.D.
National Institute on Aging
National Institute of Health (NIH), Bethesda, MD
Assay Provider (PI) Rahul Kohli Ph.D.
Perelman School of Medicine
University of Pennsylvania, Philadelphia, PA
Activation-Induced Deaminase (AID) is a cytosine deaminase which converts cytosine into uracil within stretches of ssDNA. The presence of uracil in DNA initiates a cascade of mutagenic DNA repair to introduce point mutations and DNA double strand breaks. Specific targeting of AID to the immunoglobulin heavy chain loci (Igh) promotes mutagenesis in the antibody variable region for somatic hypermutation (SHM) or switch regions leading to class switch recombination (CSR). However, AID also plays a role in accumulating unnecessary mutations across the genome. Mis-targeting of AID results in the initiation of tumor development and leads to greater drug resistance among cancer cells when continually expressed. To identify an AID inhibitor, a small molecule library will be screened in collaboration with NCATS core facility at NIH. To confirm biological function, inhibitors will be examined in an in vitro murine B-cell activation assay and subsequent secondary validation screens. Top molecules will be further screened to identify inhibitory efficacy against a wild type primary splenocytes assay. Using these approaches, we hope to identify a small molecule with great efficacy and low toxicity for use as a molecular probe to further characterize AID's intricacies, or even as a therapeutic.
A FRET based analysis of cytosine deamination, was developed to identify potential inhibitors of AID catalytic activity. This screen has two signal output, Read 1 evaluates the AID inhibition response. The second readout (Read 2) evaluates UDG response and is uses as a counterscreen to exclude false positive inhibitors. Inhibition in AID and inactivity in the UDG signal is the desired outcome for this assay.
SEQUENCE No. (e.g., 1, 2, 3, etc.); […] (e.g., Cells, Incubation, Reagent, etc.); VALUE; DESCRIPTION
1a; Reagent; 3 uL; [4/3x] 1 uM AID/2.67 U/mL UDG
1b; Reagent; 3 uL; 2 U/mL UDG
1c; Reagent; 3 uL; 1 uM AID
2a; Compound; 46 nL; Follow-up plates (0.64 uM - 10 mM)
2b; Control; 46 nL; ATA ([…] - 10 mM)
3; Time; 10 min; incubation at room temperature
5; Time; 4 hr; incubation at room temperature
6; Reagent; 4 uL; [2x] 250 mM NaOH
7; Time; 15 sec; centrifuge at 1000 rpm
8; Time; 30 min; incubation at room temperature
9a; Detection; fluorescence (Read 1: AID); EnVision (PerkinElmer) plate reader, 540 excitation and 590 emission filters
9b; Detection; fluorescence (Read 2: UDG); EnVision (PerkinElmer) plate reader, 560 excitation and 665 emission filters
NOTES (numbers refer to sequence above)
1a; Reagents were dispensed in a medium-binding black solid-bottom Greiner plates (789176F) using a BioRptr liquid dispenser. Dispense 3 uL of [4/3x] 1 uM AID (provided by Kohli lab) and [4/3x] 2 U/mL UDG (NEB M0280L) into columns 1, 2, 5 to 48.
1b; Dispense 3 uL of [4/3x] 2 U/mL UDG into column 3.
1c; Dispense 3 uL of [4/3x] 1 uM AID into column 4.
2a; Compound (7-points [uM]: 0.64; 3.2; 16; 80; 400; 2,000; 10,000; […]) double pin-transferred (Dip Factor = 2) using the Kalypsys (Wako USA) pintool equipped with a 1536 pinhead for a final concentration range of 7.32 nM - 114 uM.
2b; 10 mM Aurintricarboxylic Acid (Sigma A1895) (ATA, 8-point, n = 2, 1:2.5 dilution in column 2) double pin-transferred (Dip Factor = 2) using the Kalypsys (Wako USA) pintool equipped with a 1536 pinhead for a [final] range of 186 nM - 114 uM.
3; Room temperature incubation.
4; Dispense 1 uL of substrate mixture from the Kohli lab [4x] […] DJC20 and [4x] 250 nM DJC23 into columns 1 to 48 .
5; Room temperature incubation.
6; Dispense 4 uL of substrate mixture [2x] 250 mM NaOH into columns 1 to 48.
7; Centrifugation step to remove bubbles.
8; Room temperature incubation
9a; Fluorescence signal (column label AID) was read using the EnVision plate reader. […]
As to `Cc1ccc(C)c(N2CCN(CCCNC(=O)c3cnn(-c4cccc(Cl)c4)c3C3CCN(C(=O)OC(C)(C)C)CC3)CC2)c1`, the “activity change, negative = inhibition” value is -6.96%.

`Cc1cccc(OC(C)C(=O)N2CCC(c3nc4ccccc4o3)CC2)c1C` (stereo unspecified): the “activity change, negative = inhibition” value was -9.18%.

In the case of `COc1ccc(-c2csc3nc(-c4ccc(C)cc4)oc(=O)c23)cc1OC`, the “activity change, negative = inhibition” value was -0.182%.

As to `COc1ccc(OCCCn2c(=O)oc3ccc(C)cc32)cc1`, the “activity change, negative = inhibition” value is -5.37%.

As for `Cc1ccc(Cl)cc1N(C)C(=O)c1cc2ccc3cccnc3c2[nH]1`, the “activity change, negative = inhibition” value was 0.172%.

For `COc1ccc(OC)c(NC(=O)Cn2c(=O)cc(C)c3c(C)nn(-c4cccc(Cl)c4C)c32)c1`, the “activity change, negative = inhibition” value is 10.9%.

As to `COc1ccccc1NC(=O)c1cc2cc3ccc(OC)c(Cl)c3nc2s1`, the “activity change, negative = inhibition” value is 8.79%.

In the case of `Cc1ccc(C)c(CSc2cn(CCNC(=O)c3cccs3)c3ccccc23)c1`, the “activity change, negative = inhibition” value was -2.36%.

Take `CCOc1ccc(NC(=O)CSc2nccn2-c2cccc(C)c2C)cc1`: the “activity change, negative = inhibition” value was -4.02%.

Consider `CCOc1ccc(S(=O)(=O)c2c(C(=O)c3ccc(C)c(C)c3)cnc3ccccc23)cc1`, for which the “activity change, negative = inhibition” value was -3.6%.

Consider `CCC1CCCCN1C(=O)CSc1nc(-c2ccc(OC)cc2)cc(C(F)(F)F)n1` (stereo unspecified), for which the “activity change, negative = inhibition” value is -16.9%.

Turning to `CCn1cc(C(=O)NCc2ccccc2OC)c(=O)c2cc(S(=O)(=O)N3CCCCC3)ccc21`, the “activity change, negative = inhibition” value is -14.6%.

Regarding `Cc1ccccc1OCC(=O)Nc1cccc(C(=O)OCc2cc(=O)n3c(C)csc3n2)c1`, the “activity change, negative = inhibition” value was 1.99%.

With `COc1ccc(CC(=O)N(Cc2nc(-c3ccc(C)cc3)no2)C(C)C)cc1`, the “activity change, negative = inhibition” value was 5.81%.

Regarding `Cc1ccccc1-c1nc(CS(=O)CC(=O)N2CCN(c3cc(Cl)ccc3C)CC2)c(C)o1` (stereo unspecified), the “activity change, negative = inhibition” value was -9.14%.

On to `CS(=O)(=O)N(Cc1ccccc1)c1ccc(C(=O)Nc2ccc(Cl)cc2)cc1`, for which the “activity change, negative = inhibition” value was 2.66%.

Regarding `CCOC(=O)c1cc(-c2ccc(C)cc2)n(CCC(=O)Nc2ccc(OC)c(OC)c2)c1C`, the “activity change, negative = inhibition” value is 1.84%.

Regarding `Cc1nc2c(-c3ccccc3)c(C)nn2c(C)c1CCC(=O)N1CCN(c2ccc(F)cc2)CC1`, the “activity change, negative = inhibition” value was 0.55%.

`C=Cc1ccc(CSc2nc(-c3ccc(C)cc3)nc3c2Cc2c(CO)cnc(C)c2O3)cc1`: the “activity change, negative = inhibition” value was -10.6%.

With `CCc1ccc(CN(Cc2ccco2)C(=O)c2ccc(OC)cc2)cc1`, the “activity change, negative = inhibition” value is -8.82%.

For the compound `COc1ccc(CC(=O)NCC(c2cccs2)S(=O)(=O)c2ccc(Cl)cc2)cc1` (stereo unspecified), the “activity change, negative = inhibition” value was -11.8%.

On to `Cc1cc(N(C)Cc2ccccc2)n2nc(-c3ccc(C(C)(C)C)cc3)nc2n1`, for which the “activity change, negative = inhibition” value is -13.6%.

Regarding `Cc1cc(C)cc(Nc2nc3cc(Cl)c(Cl)cc3nc2-n2nc(C)cc2C)c1`, the “activity change, negative = inhibition” value was 4.6%.

For `N#CC1=C2SCN(C3CCCCC3)CN2C(=O)CC1c1c(F)cccc1Cl` (stereo unspecified), the “activity change, negative = inhibition” value was -4.69%.

For `Cc1c(C(=O)N(C)Cc2ccccc2)sc2nc(-c3ccc(F)cc3)cn12`, the “activity change, negative = inhibition” value is -10.1%.

Turning to `CCOC(=O)c1cccc(NC(=O)c2oc3c(c2C)-c2nn(CC)cc2CC3)c1`, the “activity change, negative = inhibition” value is -7.26%.

With `COc1ccc(OCC(=O)NCC(c2ccc(Cl)cc2)N2CCCCC2)cc1` (stereo unspecified), the “activity change, negative = inhibition” value was -10.1%.

Turning to `CC1CCCCN1C(=O)c1ccc2c(c1)N(Cc1ccc(Cl)cc1)C(=O)c1ccccc1S2=O` (stereo unspecified), the “activity change, negative = inhibition” value is 0.84%.

Take `Cc1ccc(Cl)cc1N1CCN(C(=O)Cn2cnc3nc4c(cc3c2=O)CCCC4)CC1`: the “activity change, negative = inhibition” value was -9.53%.

Consider `CC(C)(C)C1CCc2c(sc(NC(=O)c3ccccc3F)c2C(=O)NCc2ccco2)C1` (stereo unspecified), for which the “activity change, negative = inhibition” value is -16.7%.

Take `COc1ccc(C(=O)N2CCc3cc(OC)c(OC)cc3C2COc2ccccc2OC)cc1` (stereo unspecified): the “activity change, negative = inhibition” value was -10.4%.

As to `COc1ccc(CCN2CCC(CNC(=O)c3cnn(-c4ccc(C)cc4)c3C3CCN(C(=O)OC(C)(C)C)CC3)CC2)cc1`, the “activity change, negative = inhibition” value is -7.6%.

Consider `Cc1ccc(CNC(=O)C2CCCN(c3nc4ccccc4n4cccc34)C2)cc1` (stereo unspecified), for which the “activity change, negative = inhibition” value is -0.725%.

As for `COC(=O)c1ccc(CSc2nnc3ccc4ccccc4n23)cc1`, the “activity change, negative = inhibition” value was 1.41%.

As to `Cc1cccc(N2CCN(C(=O)c3cccn3-c3nnc(N4CCCCC4)s3)CC2)c1C`, the “activity change, negative = inhibition” value was -2.85%.

Turning to `Cc1ccc(-c2cn(-c3cccc(Cl)c3)c(S(=O)(=O)CC(=O)Nc3cccc(C)c3)n2)cc1`, the “activity change, negative = inhibition” value is -10.9%.

`Cc1ccc2c(c1)C(c1ccc(F)cc1)N(C(=O)COc1ccc(Cl)cc1Cl)CC(=O)N2` (stereo unspecified): the “activity change, negative = inhibition” value was -0.309%.

Consider `CCC(C(=O)N1CCN(c2ccccc2)CC1)n1nc(C)n2c(cc3sccc32)c1=O` (stereo unspecified), for which the “activity change, negative = inhibition” value was -0.471%.

As for `CCOc1ccccc1CNC(=O)c1cnc2sc(N3CCCCCC3)nn2c1=O`, the “activity change, negative = inhibition” value was 1.93%.

Turning to `COc1ccc(N2CCN(C(=O)c3nn(C)c4c3CSc3ccccc3-4)CC2)cc1`, the “activity change, negative = inhibition” value was -14.2%.

In the case of `Cc1cccn2c(=O)c3cc(C(=O)N(Cc4ccccc4)C(C)C)sc3nc12`, the “activity change, negative = inhibition” value was 3.34%.

On to `CCCCN(CC)CCNC(=O)C1CCN(c2nnc(C)c3c(C)n(-c4ccc(C)cc4)nc23)CC1`, for which the “activity change, negative = inhibition” value is -1.82%.

On to `CCOC(=O)c1c(C)oc2nc(C)nc(N(CC(C)C)CC(C)C)c12`, for which the “activity change, negative = inhibition” value is -17.5%.

On to `CCCN(CCC)CCNC(=O)c1cc2c(-c3ccc(Cl)cc3)nn(C)c2s1`, for which the “activity change, negative = inhibition” value was -0.229%.

Consider `CCCCN(CCCC)CC(O)Cn1cc(/C=C/C(=O)c2ccccc2)c2ccccc21` (stereo unspecified), for which the “activity change, negative = inhibition” value is -1.73%.

In the case of `COc1cccc(N2CCN(C(=O)c3cnn(-c4ccc(C)cc4C)c3C3CCN(C(=O)OC(C)(C)C)CC3)CC2)c1`, the “activity change, negative = inhibition” value is -4.76%.

(Values after PubChem BioAssay AID1347431 (National Center for Advancing Translational Sciences (NCATS), 2020).)
